# Results taken from ChEMBL document CHEMBL4513146, “CO-ADD screening of Karazin Kharkiv National University (Ukraine) compounds”.
# Potency and affinity values are given separately.
# Test system: Staphylococcus aureus
# Conditions: Concentration 32 ug.mL-1;; ASSAY_TEST Inhibition of Bacterial Growth; detection method Absorption (OD600); MEDIA CAMHB; plate type 384well; NBS; CORNING #3640; time 18 hr
row,Structure (SMILES),Inhibition [%]
1,Cc1cccc(CN(c2cccc(Cl)c2)S(=O)(=O)c2cccn3c(C)nnc23)c1,9.05
2,COc1cccc(Oc2nccn3c(=O)n(CC(=O)Nc4ccc5c(c4)OCO5)nc23)c1,9.63
3,CCCc1nnc2c(=O)n(CC(=O)Nc3ccc(Br)cc3)c3ccccc3n12,11.05
4,CCc1nnc2ccc(S(=O)(=O)N(Cc3ccc(OC)c(F)c3)c3ccccc3)cn12,-14.1
5,COc1ccc(NC(=O)Cn2nc3c(Sc4ccccc4)nccn3c2=O)cc1OC,-8.9
6,CCN(C(=O)Cn1nc2nc(Nc3ccc(F)cc3)ccn2c1=O)c1ccccc1,12.68
7,Cc1nnc2c(S(=O)(=O)N(Cc3ccccc3Cl)c3ccc(F)c(F)c3)cccn12,38.47
8,CCOC(=O)c1ccc(NC(=O)Cn2nc3c(SC4CCCCC4)nccn3c2=O)cc1,5.44
9,O=c1n(Cc2nc(-c3ccc(Cl)cc3)no2)nc2ccc(-c3ccccc3)nn12,1
10,COc1cc(NC(=O)Cn2nc3ccc(-c4ccc(C)c(C)c4)nn3c2=O)cc(OC)c1,8.96
11,Cc1ccc2c(c1)N(C(=O)Cn1nc3ccc(SCc4ccc(Cl)cc4)nn3c1=O)CCO2,2.18
12,CC(C)c1nnc2c(=O)n(CC(=O)Nc3ccc(F)cc3F)c3ccccc3n12,12.23
13,Cc1ccc(C)c(-c2cc3c4nnc(SCC(=O)Nc5cccc(Br)c5)n4ccn3n2)c1,0.42
14,C=Cc1ccc(CN(c2cccc(F)c2)S(=O)(=O)c2ccc3nnc(C)n3c2)cc1,2.75
